Consider 92 compounds from PubChem BioAssay AID1423 (NMMLSC, 2008).

Screen size: about 220,000 compounds; about 750 (0.34%) were called active. This excerpt belongs to a sample that is enriched for actives. Unmarked numbers belong to inactive results. Cut-off read from the data, not from the text of the source: active = response below about 60% or above about 140%; inactive = in between.

The assay deals with Guanine nucleotide-binding protein G(o) subunit alpha (Homo sapiens) (UniProt P09471). The assay is described as follows: compounds changing RGS8 association with Galphao – biochemical, multiplexed bead flow cytometry, primary screen (AID 1423).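 Note: Galphao activated as the GDP aluminium fluoride complex binding bead-coupled RGS8.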 Conditions: at 10 µM, actives lie on both sides. In general terms: In flow cytometry, cells or beads pass a laser one at a time.
Chain of Guanine nucleotide-binding protein G(o) subunit alpha (Homo sapiens) (P09471 whole entry, looked up): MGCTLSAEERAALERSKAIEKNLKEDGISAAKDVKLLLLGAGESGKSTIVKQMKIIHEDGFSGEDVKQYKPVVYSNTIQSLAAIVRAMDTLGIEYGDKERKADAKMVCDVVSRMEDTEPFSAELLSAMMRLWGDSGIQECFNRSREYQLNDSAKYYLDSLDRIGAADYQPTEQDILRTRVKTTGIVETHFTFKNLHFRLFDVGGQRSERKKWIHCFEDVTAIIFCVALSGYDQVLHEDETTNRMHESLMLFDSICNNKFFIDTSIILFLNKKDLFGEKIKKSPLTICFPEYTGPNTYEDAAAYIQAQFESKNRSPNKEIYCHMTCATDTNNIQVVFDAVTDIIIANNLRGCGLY
As for `Oc1ccc2ccccc2c1N=Nc1nccs1`, the response (percent of control binding) is 99.8%. In the case of `CC(NC(=O)CCC(=O)N1CCN(S(=O)(=O)c2ccc(Cl)cc2)CC1)c1ccccc1` (configuration not stated) it was 101%; in that of `COc1ccc(N=C(C)c2sc3ccccc3c2O)cc1`, 97.2%. In the case of `CC(=O)c1cccc(-n2nnnc2SCC(=O)NNC(=O)C2CCCCC2)c1` it was 91.2%. Turning to `COC(=O)C1=C(C)N(c2ccc(C)cc2)/C(=C/c2ccc(O)cc2)C1=O`, the response (percent of control binding) was 99.9%.

Consider `CCOc1cc(NC(=O)c2ccccn2)c(OCC)cc1NC(=O)c1ccc(OC)cc1`, for which the response (percent of control binding) was 103%. As for `O=C(C1CC1)N1N=C2CCCCC2C1(O)C(F)(F)F` (configuration not stated), the figure is 100%; as for `C=CCOC(=O)C1=C(C)N=C2SCCC(=O)N2C1/C=C/c1ccccc1OC` (configuration not stated), 92.4%. As for `Cn1cc(-c2ccccc2)cc(C#N)c1=O`, the response (percent of control binding) is 103%. Take `Cc1ccc(OCC(O)CN2CCN(CC(O)COc3ccc(C)cc3Cl)CC2)c(Cl)c1` (configuration not stated): the response (percent of control binding) is 165% [activator] (active). As for `CCOC(=O)N1CCN(C(=O)COc2ccc(Cl)cc2C)CC1`, the figure is 101%. As for `CCNC(=O)NC(=O)C(C)OC(=O)C1CCN(S(=O)(=O)c2ccccc2F)CC1` (configuration not stated), the response (percent of control binding) is 106%. In the case of `COc1cc(C2C(C(=O)c3ccc(C)o3)=C(O)C(=O)N2CCc2ccccc2)ccc1O` (configuration not stated) it was 101%. For `Cc1cc(C)cc(N(CC(=O)Nc2c(C)n(C)n(-c3ccccc3)c2=O)S(C)(=O)=O)c1`, the response (percent of control binding) is 1.54% (active).

For the compound `COc1ccc(C2=NOC(COC(=O)c3ccc4ccccc4n3)C2)cc1` (configuration not stated), the response (percent of control binding) is 101%. Turning to `Cc1c(C(=O)Nc2ccccc2Cl)oc2ccc(S(=O)(=O)N3CCC4(CC3)OCCO4)cc12`, the response (percent of control binding) was 105%. In the case of `CC(=O)c1c(C)[nH]c(C(=O)OCC(=O)Nc2sc3c(c2C#N)CCCC3)c1C`, the response (percent of control binding) is 101%. On to `Cc1c(NC(=O)C(=O)N/N=C/c2cccs2)c(=O)n(-c2ccccc2)n1C`, for which the response (percent of control binding) was 103%. As for `CC(C)Cc1nc(Nc2ccc(S(=O)(=O)N3CCCC3)cc2)c2nnn(Cc3ccccc3)c2n1`, the figure is 141% [activator] (active); as for `Cc1cc(=O)[nH]c(SCC(=O)Nc2ccc(Br)cc2)n1`, 93.2%; as for `CC(C)(C)CN1C(=O)C(=O)NC[C@H]1Cc1cccc2ccccc12`, 96.5%. In the case of `CC1=CC2=NC(=O)/C(=C/c3coc4ccccc4c3=O)C(=N)N2O1` it was 108%.

On to `O=C(c1ccccc1)C(Cn1cncn1)C(Sc1ccccc1)c1ccccc1` (configuration not stated), for which the response (percent of control binding) was 92.9%. As to `CCCCC(CC(C)O)c1n[nH]c(=S)n1-c1ccccc1` (configuration not stated), the response (percent of control binding) is 108%.

With `O=C(COC(=O)/C=C/c1ccc2c(c1)OCO2)NC1CCS(=O)(=O)C1` (configuration not stated), the response (percent of control binding) was 99.8%. As for `Cc1ccccc1/[N+]([O-])=C/c1ccncc1`, the figure is 100%; as for `COc1ccc(CNC(=O)C2CCC(CNc3c(N4CCOCC4)c(=O)c3=O)CC2)cc1` (configuration not stated), 103%; as for `CCc1ccc(C(=O)OCC(=O)Nc2cccc(S(=O)(=O)NC3=NCCCCC3)c2)cc1`, 104%. In the case of `CC(C)(C)C1C/C(=C/c2ccco2)C(=O)/C(=C/c2ccco2)C1` (configuration not stated) it was 97.5%. In the case of `O=C(NCc1ccc(F)cc1)C1CCC(CNc2c(N3CCOCC3)c(=O)c2=O)CC1` (configuration not stated) it was 8.33% (active).

Regarding `O=C(NNc1c2ccccc2nc2ccccc12)c1cc2ccccc2cc1O`, the response (percent of control binding) was 98.1%. As for `COc1ccc(/C(O)=C2\C(=O)C(=O)N(Cc3ccco3)C2c2ccc(OC)cc2OC)cc1` (configuration not stated), the figure is 98.3%. In the case of `OC(c1nc2ccccc2[nH]1)C(O)C(O)C(O)c1nc2ccccc2[nH]1` (configuration not stated) it was 100%; in that of `Nc1nnn(CC(=O)N/N=C/c2ccccc2)n1`, 99.3%; in that of `Cc1ccc(S(=O)(=O)N2CCN(C(=O)COC(=O)c3c(C)noc3C)CC2)c(C)c1`, 103%. In the case of `CS(=O)(=O)N(Cc1ccccc1)c1ccc(C(=O)NN=C2CCCCCC2)cc1` it was 103%; in that of `COc1ccc(-c2nc3cnccn3c2NC(C)(C)CC(C)(C)C)cc1O`, 98.8%; in that of `Cc1nc(N2CCOCC2)nc2c1CCCC2`, 99.2%. In the case of `CCc1cc(C(=O)c2ccc(OC)cc2)c(NC(=O)CN2CCN(C)CC2)s1`, the response (percent of control binding) is 107%. As for `CN1CCN(C(CNS(=O)(=O)c2cccs2)c2cccnc2)CC1` (configuration not stated), the figure is 10.6% (active); as for `O=C(NCCCN1CCOCC1)c1ccccc1NS(=O)(=O)c1ccc(Br)cc1`, 99.3%; as for `CC[C@H]1OC(=O)[C@H](C)[C@@H](O[C@H]2C[C@@](C)(OC)[C@@H](O)[C@H](C)O2)[C@H](C)[C@@H](O[C@@H]2O[C@H](C)C[C@H](N(C)C)[C@H]2O)[C@](C)(O)C[C@@H](C)[C@@H]2N[C@@H](COCCOC)O[C@H]([C@H]2C)[C@]1(C)O`, 85.8%. In the case of `COc1ccc(CCC(=O)OCC(=O)Nc2ccc(C)c(S(=O)(=O)N(C)C)c2)cc1` it was 57.7% (active); in that of `CCCn1cc(SCC(N)=O)c2ccccc21`, 90.4%. In the case of `COC(=O)c1cc(NC(=O)C2C3C=CC(C3)C2C(=O)O)cc(C(=O)OC)c1` (configuration not stated) it was 100%; in that of `NS(=O)(=O)c1ccc(CCNC(=O)CCCn2c(SCC(=O)N3CCCC3)nc3ccsc3c2=O)cc1`, 103%; in that of `Cc1ccc(N2C(=O)C(Cc3ccccc3)NC2=S)cc1` (configuration not stated), 102%. For `CC(OC(=O)c1ccc2ccccc2n1)C(=O)c1ccccc1` (configuration not stated), the response (percent of control binding) was 103%.

As for `O=C(CSc1ncn[nH]1)Nc1nsc(-c2ccccc2)n1`, the response (percent of control binding) is 79%. Regarding `C[C@@H]1NC(=O)c2cc([N+](=O)[O-])cc(F)c2NCCC[C@@H](C(N)=O)NC(=O)[C@H](CC(N)=O)NC1=O`, the response (percent of control binding) is 100%. Take `CCOC(=O)NNc1cc(C(F)(F)F)ccn1`: the response (percent of control binding) was 133%. As for `Cc1ccc(-n2c(O)c(C=Nc3ccc(S(=O)(=O)Nc4ncccn4)cc3)c3ccccc3c2=O)cc1C`, the figure is 102%; as for `Cc1ccc(NCc2n[nH]c(=S)n2-c2ccccc2)cc1Cl`, 99.7%; as for `C=CCn1c(Cn2nnc3ccccc32)nnc1SCC(=O)N/N=C/c1cc(Br)cc(OC)c1O`, 5.17% (active). In the case of `Cc1ncn2cc(-c3ccc(Cl)cc3Cl)[nH]c(=O)c12`, the response (percent of control binding) is 102%. In the case of `CCOC(=O)C1Sc2[nH]c(=O)sc2C(c2ccc(Cl)cc2)C1C(=O)OCC` (configuration not stated) it was 7.38% (active); in that of `Cc1ccc(Cn2ccc(NC(=O)C3C4CCC(C4)C3C(=O)O)n2)cc1` (configuration not stated), 102%. As for `Cc1cc(NC(=O)COc2ccc(Cl)cc2Cl)n(CCC#N)n1`, the response (percent of control binding) was 99.5%. As for `O=C(COc1nc2ccccc2nc1N1CCOCC1)NCC(F)(F)F`, the response (percent of control binding) is 86%. Regarding `COc1ccc(OC)c(-n2c(-c3ccn[nH]3)n[nH]c2=S)c1`, the response (percent of control binding) was 98.6%. Turning to `CCOC(=O)C1C(c2ccc(Cl)cc2)NC(=S)NC1(O)C(F)(F)F` (configuration not stated), the response (percent of control binding) is 102%. As for `CCC(=O)Nc1nc(OC)cc(OC)n1`, the figure is 100%. In the case of `O=C(CSc1ccccc1)Nc1ccc(C(=O)Nc2cccc(O)c2)cc1` it was 109%; in that of `O=C(N/N=C/c1cccc([N+](=O)[O-])c1)c1ccncc1`, 99.5%; in that of `O=C(CN1CCCCC1)N1c2ccccc2Sc2ccc(C(F)(F)F)cc21`, 22.7% (active). As for `CC1CC(C)(C)n2c(O)c(N=NC(N)=S)c3cccc1c32` (configuration not stated), the figure is 100%; as for `S=c1[nH]nc(CSCc2ccc(Cl)cc2Cl)n1-c1ccccc1`, 92.7%; as for `COc1cc(C(=O)NCc2ccc(-n3cccc3)cc2)cc(OC)c1OC`, 103%.

For the compound `CCCCN1CCNC1=S`, the response (percent of control binding) is 99.3%. For `COc1ccc(CC(=O)n2nc(-c3cccnc3)nc2N)cc1`, the response (percent of control binding) was 101%. In the case of `O=C(Oc1cccc(N2C(=O)C3C4c5ccccc5C(c5ccccc54)C3C2=O)c1)c1ccco1` (configuration not stated) it was 102%. As for `O=C1CCC(=O)N(O)CCCCCNC(=O)CCC(=O)N(O)CCCCCNC(=O)CCC(=O)N(O)CCCCCN1`, the figure is 55.9% (active); as for `O=C(Nc1ccn(Cc2ccccc2)n1)c1cccc(F)c1`, 103%; as for `O=C(CN1CCOCC1)Nc1ccc(NC(=O)CN2CCOCC2)c(Cl)c1`, 100%. As for `CCOc1ccccc1NC(=O)CCN1CCN(S(=O)(=O)c2ccc(OC)cc2)CC1`, the figure is 99.6%; as for `N#Cc1nc(-c2ccc(OCc3ccccc3)cc2)oc1NCCCN1CCOCC1`, 99.9%.

Turning to `COc1ccc(N2C(=O)CNC2=S)cc1`, the response (percent of control binding) was 102%. As for `CC(=O)c1ccc(N=C2SCCCN2C(=O)C2CCCCC2)cc1`, the figure is 95.4%; as for `COc1ccc(C(=O)NNC(=O)c2cc(C)[nH]n2)cc1`, 121%.

Consider `O=C(CSc1nc2ccc(Nc3nc(N4CCOCC4)nc(N4CCOCC4)n3)cc2s1)NCc1ccco1`, for which the response (percent of control binding) is 98.3%. In the case of `Oc1ccc(N=Nc2nccs2)c(O)c1`, the response (percent of control binding) was 6.26% (active). `N#Cc1nc(COc2ccc(-c3ccccc3)cc2)oc1NCc1cccnc1`: the response (percent of control binding) is 167% [activator] (active).

On to `O=C(Cn1nnc(N2CCCCC2)n1)c1ccc(Cl)c(Cl)c1`, for which the response (percent of control binding) was 97.6%. In the case of `COc1ccccc1C(=O)n1nc(-c2ccccc2)nc1N` it was 101%; in that of `CCC(=O)N1CCC(C(N)=O)(N2CCCCC2)CC1`, 163% [activator] (active); in that of `NS(=O)(=O)c1ccc(CCNC(=O)c2ccc(Cl)cc2[N+](=O)[O-])cc1`, 102%. As for `COc1cc(/C=C/C(=O)N2c3ccccc3Sc3ccc(C(F)(F)F)cc32)cc(OC)c1OC`, the figure is 101%; as for `N/C(=N\S(=O)(=O)c1ccc(Cl)cc1)N1CCOCC1`, 98.4%. As for `CCOC(=O)C1CCCN(C(=O)/C=C/c2ccc(OC)cc2)C1` (configuration not stated), the figure is 100%. Take `COc1ccc(CC(=O)N/N=C(\C)c2ccccn2)cc1`: the response (percent of control binding) was 72.6%. Consider `CCOC(=O)C1=C(c2ccccc2)N=C2SCC(=O)N2C1c1ccc(O)c(OC)c1` (configuration not stated), for which the response (percent of control binding) was 144% [activator] (active). `Cc1c(C(=O)Nc2cccc(-c3nnc4n3CCCCC4)c2)oc2ccccc12`: the response (percent of control binding) is 101%.
